An excerpt weighted towards active compounds, which were near 0.87% of everything screened.
TLR4-MyD88 BLA = inhibitors of human TLR4-MyD88 binding | AID 861 | 0.18% of 200,000 active | O00206+Q99836 | inhibition, % at 8.4 µM | HeLa CL3-4 TLR4/MyD88 BLA complementation, FRET ratio; in the data active = inhibition above about 25%
Target sequence (O00206 whole entry, looked up): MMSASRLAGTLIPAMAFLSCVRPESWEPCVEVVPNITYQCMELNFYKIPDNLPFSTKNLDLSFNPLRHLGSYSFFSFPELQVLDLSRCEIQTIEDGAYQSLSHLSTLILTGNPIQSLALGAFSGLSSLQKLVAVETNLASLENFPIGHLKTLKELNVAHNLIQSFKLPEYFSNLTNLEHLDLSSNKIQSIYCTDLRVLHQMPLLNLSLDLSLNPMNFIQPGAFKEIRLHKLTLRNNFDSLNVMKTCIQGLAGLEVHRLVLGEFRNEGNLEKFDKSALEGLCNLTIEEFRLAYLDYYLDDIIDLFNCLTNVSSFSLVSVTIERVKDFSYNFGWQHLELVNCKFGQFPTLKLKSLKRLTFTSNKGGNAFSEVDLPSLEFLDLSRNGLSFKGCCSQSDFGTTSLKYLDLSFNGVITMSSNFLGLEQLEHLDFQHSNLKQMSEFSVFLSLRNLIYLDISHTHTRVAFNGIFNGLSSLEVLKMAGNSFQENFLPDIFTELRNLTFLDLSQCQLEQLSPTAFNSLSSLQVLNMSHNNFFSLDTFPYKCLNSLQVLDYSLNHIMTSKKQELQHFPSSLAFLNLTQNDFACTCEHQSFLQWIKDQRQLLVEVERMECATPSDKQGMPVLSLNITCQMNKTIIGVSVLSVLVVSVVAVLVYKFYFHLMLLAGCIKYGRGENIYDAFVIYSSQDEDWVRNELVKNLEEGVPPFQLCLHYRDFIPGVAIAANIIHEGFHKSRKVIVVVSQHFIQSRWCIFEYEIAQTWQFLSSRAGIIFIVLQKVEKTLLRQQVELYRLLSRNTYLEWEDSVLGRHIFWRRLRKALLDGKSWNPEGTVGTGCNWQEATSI
Target sequence (Q99836 whole entry, looked up): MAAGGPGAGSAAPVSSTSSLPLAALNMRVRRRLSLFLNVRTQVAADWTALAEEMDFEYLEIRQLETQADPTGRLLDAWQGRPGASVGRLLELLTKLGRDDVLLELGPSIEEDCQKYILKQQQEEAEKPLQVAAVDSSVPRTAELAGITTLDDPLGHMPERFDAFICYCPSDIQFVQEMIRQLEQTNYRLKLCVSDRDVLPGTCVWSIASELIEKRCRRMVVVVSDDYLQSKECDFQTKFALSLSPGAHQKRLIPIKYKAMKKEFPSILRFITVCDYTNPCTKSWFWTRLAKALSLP
IDE act = IDE (human) activation, cell-based; AID 493087; P14735; HEK cells, FAbeta-B cleavage, fluorescence polarization; 0% vehicle, 100% cell-free pure enzyme wells; 0.073% of 340,000 active; activation, % at 5.96 µM;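 active = activation above the mean of all tested compounds plus 3 SD, set per screening campaign, cut at about 17% in these data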
IDE inh = inhibits human insulin-degrading enzyme in HEK cells | 0.41% of 320,000 active | inhibition, % at 5.59 µM | FAbetaB cleavage, fluorescence polarization | P14735;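 active = percent inhibition above the average of all tested compounds plus 3 SD, set per screening campaign, cut at about 16% in these data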;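 also: IDE supplied by intact live HEK cells; FP after avidin binding of uncleaved biotin substrate so inhibition keeps polarization high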
TLR9-MyD88 block = inhibitors of human TLR9-MyD88 binding; Q9NR96+Q99836; CHO BLA complementation TLR9-MyD88, CCF4 FRET ratio; inhibition, % at 4.98 µM; 0.21% of 340,000 active; AID 504734;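 active = inhibition above the mean over all tested compounds plus 3 SD, cut at about 21% in these data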
NOD2 RIPK2 PPI = NOD2-RIPK2 protein interaction inhibition; CHO BLA complementation NOD2-RIPK2, CCF4 ratio; inhibition, % at 4.98 µM; 0.38% of 360,000 active; AID 624267; in the data active = inhibition above about 21%
TLR4 MyD88 cnf = TLR4-MyD88 interaction inhibition confirmed; shares compounds with TLR4-MyD88 BLA; HeLa CL3-4 BLA complementation, CCF4 FRET ratio; inhibition, % at 8.4 µM; 50% of 350 active;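 active = mean inhibition across three repeat runs above about 25% carried over from the earlier screen, limit read from the data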
BLA inhibitor ct = beta-lactamase inhibition flagged in TLR4-MyD88 counter-screen; shares compounds with TLR4-MyD88 BLA; HeLa BLA reporter, CCF4 FRET ratio; inhibition, % at 8.4 µM; 63% of 350 active; AID 1237;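 active = mean inhibition over three repeats above about 26% taken from the earlier screen, limit read from the data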;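 also: HeLa cells stably expressing beta-lactamase reporter as counterscreen for TLR4-MyD88 inhibitors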
IDE inh confirm = cellular human IDE inhibition, confirmation; shares compounds with IDE inh; HEK cells, FAbetaB cleavage, fluorescence polarization; inhibition, % at 5.59 µM; 51% of 1,200 active; AID 435028;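 active = mean inhibition across triplicate wells above the cutoff set by the earlier primary insulin-degrading enzyme screen, cut at about 16% in these data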
HEK293 tox = kills HEK cells in IDE inhibitor counter-screen. HEK293 cytotoxicity, ATP luminescence. shares compounds with IDE inh. AID 449730. 28% of 1,200 active. inhibition, % at 5.59 µM; in the data active = inhibition above about 22%
Each line names hits and unclear results; the compound was inactive in the other large screens (follow-up assays come after a bar, where shown).

COC(=O)C1=C(c2ccccc2OCc2ccccc2)C[C@@H]2CC[C@H]1N2C(=O)NCc1ccc(OC)c(OC)c1	none (no result: TLR4-MyD88 BLA)
C[N+]1(C)C2CC(OC(=O)C(CO)c3ccccc3)CC1C1OC12 (stereo unspecified)	none (no result: TLR4-MyD88 BLA)
O=c1[nH]c(=O)n(C2CCCCC2)c(O)c1/C=C/C=Nc1ccccc1	IDE inh 21 (no result: TLR4-MyD88 BLA) | IDE inh confirm 42 | HEK293 tox inactive
O=c1[nH]c(=O)n(-c2ccccc2)c(O)c1/C=C/C=Nc1ccccc1	IDE inh 34 | IDE inh confirm 35 | HEK293 tox inactive
COc1cccc(-n2c(/C=C/c3ccc(O)c(O)c3)nc3ccccc3c2=O)c1	IDE inh 160 | IDE inh confirm 26 | HEK293 tox inactive
CCN(CC)c1ccc(/C=C2\C(=O)NC(=S)N(C)C2=O)o1	IDE inh 26 (no result: TLR4-MyD88 BLA) | IDE inh confirm 29 | HEK293 tox inactive
Cc1cccc(N2C(=O)NC(=O)/C(=C/c3ccc(-c4ccc(C(=O)O)c(Cl)c4)o3)C2=O)c1	none (no result: IDE act, TLR9-MyD88 block, NOD2 RIPK2 PPI)
Cc1ccc(-n2c(O)c(/C=C/C=Nc3ccccc3)c(=O)[nH]c2=O)cc1	IDE inh 21 | IDE inh confirm 30 | HEK293 tox inactive
CCOC(=O)[C@]12Cc3cc(C)ccc3[C@H]1N(CCC(=O)OC)C(=O)c1cc(OC)ccc12	none (no result: TLR4-MyD88 BLA, IDE act, IDE inh, TLR9-MyD88 block)
COc1ccccc1CNC(=O)CCC(=O)N1C[C@H]2C[C@@H](C1)c1cccc(=O)n1C2	none (no result: TLR4-MyD88 BLA)
CCOc1cccc(CNCCc2c(C)[nH]c3ccc(OC(F)(F)F)cc23)c1O	none (no result: TLR4-MyD88 BLA)
O=C1NC(=O)N(c2cccc(Cl)c2)C(=O)/C1=C\c1ccc(Sc2nc3ccccc3[nH]2)o1	IDE inh 26 | IDE inh confirm inactive | HEK293 tox inactive
COCCCNP1(=O)OCC(C)([N+](=O)[O-])CO1 (stereo unspecified)	none (no result: TLR4-MyD88 BLA, IDE inh)
O=c1c2ccccc2nc(/C=C/c2ccc(O)cc2)n1-c1cccc(O)c1	IDE inh 83
CCOc1cc(C=O)ccc1O	none (no result: TLR4-MyD88 BLA)
CCC1CN1P(=O)(Oc1ccc(Cl)cc1)N1CC1CC (stereo unspecified)	none (no result: TLR4-MyD88 BLA, IDE inh)
CCn1c(O)c(C=Nc2ccc(N3CCOCC3)cc2)c(=O)n(CC)c1=S	TLR4-MyD88 BLA 44 | TLR4 MyD88 cnf 50 | BLA inhibitor ct 69
Cc1[nH]nc2ccc(-c3cncc(OC[C@@H](N)Cc4c[nH]c5ccccc45)c3)cc12	none (no result: TLR4-MyD88 BLA, IDE inh)
O=C1NC(=O)N(c2ccccc2F)C(=O)/C1=C/c1ccc(Sc2nc3ccccc3[nH]2)o1	IDE inh 34
CCOP(=O)(OCC)C(c1ccccc1)N(C)C=O (stereo unspecified)	NOD2 RIPK2 PPI 58
C=CCn1c(O)c(/C=C/C=Nc2ccccc2)c(=O)[nH]c1=O	IDE inh 18 | IDE inh confirm inactive | HEK293 tox inactive
O=c1[nH]c(=O)n(Cc2ccccc2)c(O)c1C=NCCCO	none
COc1ccc(-n2c(/C=C/c3ccc(O)c(OC)c3)nc3ccccc3c2=O)cc1	IDE inh 34 (no result: TLR4-MyD88 BLA) | IDE inh confirm 102 | HEK293 tox 26
C[C@H](CO)N1C[C@H](C)[C@H](CN(C)C(=O)Oc2cccc3ccccc23)OCc2cnnn2CCCC1=O	none (no result: TLR4-MyD88 BLA, IDE act, IDE inh)
COC(=O)C1=C(c2ccc(F)cc2OCc2ccccc2)C[C@@H]2CC[C@H]1N2C(=O)NC1CC1	none (no result: TLR4-MyD88 BLA)
COc1ccc(N2C(=O)/C(=C/c3ccc(N(C)C)o3)C(=O)NC2=S)cc1	none (no result: TLR4-MyD88 BLA)
CCN1/C(=C\C=C\C2=[N+](CC)c3ccccc3C2(C)C)C(C)(C)c2ccccc21	IDE inh 82 | IDE inh confirm 173 | HEK293 tox 120
O=C(O)c1cc[c]([Hg][Cl])cc1	IDE inh 96 (no result: TLR4-MyD88 BLA)
O=C1NC(=O)N(c2ccccc2)C(=O)/C1=C/c1ccc(Sc2ccccc2)o1	none
Cc1nn(CC(C)C)c(Cl)c1C(=O)NC1CCCCC1	none (no result: TLR4-MyD88 BLA, IDE inh)
CCOC(=O)c1cncn1[C@@H](C)c1ccccc1	none (no result: TLR4-MyD88 BLA)
O=c1[nH]c(=O)n(Cc2ccccc2)c(O)c1/C=N/NCCO	IDE inh 16 (no result: TLR4-MyD88 BLA, IDE act, TLR9-MyD88 block) | IDE inh confirm inactive | HEK293 tox inactive
CCN(CC)c1ccc(/C=C2\C(=O)NC(=S)N(c3ccc(OC)cc3OC)C2=O)o1	IDE inh 33 (no result: TLR4-MyD88 BLA) | IDE inh confirm 36 | HEK293 tox inactive
Nc1nc(N)c2cnnn2n1	none (no result: TLR4-MyD88 BLA, IDE inh)
N=C1c2ccccc2CN1NC(=O)c1ccco1	none (no result: TLR4-MyD88 BLA)
O=c1c2ccccc2nc(/C=C/c2ccc(O)cc2)n1-c1ccc(O)cc1	IDE inh 62 (no result: TLR4-MyD88 BLA) | IDE inh confirm 133 | HEK293 tox inactive
COC1=C(OC)[C@]23CCc4ccc(OC)c(OC)c4[C@]2(CCN3C)CC1=O	none (no result: TLR4-MyD88 BLA)
COc1ccc(-n2c(O)c(/C=C/C=Nc3ccccc3)c(=O)[nH]c2=O)cc1	IDE inh 159 | IDE inh confirm 51 | HEK293 tox inactive
C[C@]12CCC3C(CC[C@H]4C[C@@H](O)[C@H](O)C[C@]34C)C1CC[C@@H]2O (stereo partly specified)	none (no result: TLR4-MyD88 BLA)
CCc1nnc(NS(=O)(=O)c2ccc(N=Cc3c(O)n(-c4ccc(Cl)cc4)c(=O)[nH]c3=O)cc2)s1	IDE act 50
CCOC(=O)c1c(C)n(Cc2ccccc2)c2ccc(OCC(O)CNC(C)(C)C)cc12 (stereo unspecified)	IDE inh 38 (no result: TLR4-MyD88 BLA) | IDE inh confirm 19 | HEK293 tox inactive
CCn1c(O)c(C=Nc2ccc(N3CCOCC3)c(Br)c2)c(=O)n(CC)c1=S	none
Cc1ccc(/C=C2\C(=O)NC(=S)N(c3ccc(F)cc3)C2=O)s1	TLR4-MyD88 BLA 26 | TLR4 MyD88 cnf inactive | BLA inhibitor ct inactive
COc1ccc(-n2c(/C=C/c3ccc(O)cc3)nc3ccccc3c2=O)cc1	IDE inh 31 (no result: TLR4-MyD88 BLA) | IDE inh confirm 76 | HEK293 tox inactive

Compound activity as filed in PubChem BioAssay.
